Test results taken from the supplement of paper PMC10849652.
Targets with a hit are over-represented here; the source holds about 7,900 in all. About 0.6% of all pairs of compound and target were hits.

Assays:
Test in all cases: log2 fold change, soluble protein after heating vs DMSO (PISA); higher = thermal stabilisation; K562 cells, 10 uM, 30 min; active = over 0.2 and 3.5 SD of the protein, either way, in both replicates (recomputed)
[1] = compound: C1=CC=C(C=C1)[C@H](COC2=CC3=C(C=C2)NC(=O)N3)NC(=O)C4=CC=CN(C4=O)CC5=CC(=C(C=C5)F)F
How it was run: (§1)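 Thermal stability values are relative to control samples and come from duplicates. They are expressed as log2 fold changes. For measurement, K562 cells (2×10^6 cells/mL) received 10 μM compound for 30 min, and aliquots were heated for 3 min over 48°C-58°C, pooled, and extracted at 4°C in PBS with 0.5% NP-40. Soluble protein, the supernatant after 21,000xg for 90 min, was quantified by TMTpro 16plex LC-MS/MS with equalised channel sums.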

[2] = compound: CC1=C(SC2=C1C(=N[C@H](C3=NN=C(N32)C)CC(=O)N)C4=CC=C(C=C4)Cl)C
How it was run: as §1

[3] = compound: CC1=C2C(=CC=C1)N=C(N(C2=O)C3=CC=CC=C3C)CN4C=NC5=C(N=CN=C54)N
How it was run: as §1

[4] = compound: Cc1sc2c(c1C)C(c1ccc(Cl)cc1)=N[C@@H](CC(=O)OC(C)(C)C)c1nnc(C)n1-2
How it was run: as §1

[5] = compound: c1ccc([C@@H]2C[C@H]2NC2CCNCC2)cc1
How it was run: as §1

Measured: log2 fold change

PPP1R14A (UniProt Q96A00)
Chain of UniProt Q96A00 (Q96A00 whole entry, looked up): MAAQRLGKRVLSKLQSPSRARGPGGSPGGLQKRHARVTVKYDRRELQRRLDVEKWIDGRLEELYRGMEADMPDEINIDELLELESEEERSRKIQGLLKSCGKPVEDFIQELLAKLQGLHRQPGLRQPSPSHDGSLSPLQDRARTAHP
inactive: [1] 0.011 | [2] 0.009 | [3] -0.002 | [4] 0.061 | [5] -0.013

PRKAR2A (UniProt P13861)
Chain of UniProt P13861 (P13861 whole entry, looked up): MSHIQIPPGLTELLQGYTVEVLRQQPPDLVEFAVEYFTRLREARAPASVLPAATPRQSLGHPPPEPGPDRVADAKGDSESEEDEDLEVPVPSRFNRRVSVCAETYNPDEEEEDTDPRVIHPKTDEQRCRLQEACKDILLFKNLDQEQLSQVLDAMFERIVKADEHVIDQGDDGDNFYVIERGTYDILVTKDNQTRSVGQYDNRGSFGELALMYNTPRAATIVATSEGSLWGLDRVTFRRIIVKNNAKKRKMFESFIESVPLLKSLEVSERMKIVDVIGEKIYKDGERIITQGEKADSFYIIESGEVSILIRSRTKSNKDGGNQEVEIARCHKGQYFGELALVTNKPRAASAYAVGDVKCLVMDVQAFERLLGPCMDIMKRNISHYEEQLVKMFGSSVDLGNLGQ
inactive: [1] 0.044 | [2] 0.046 | [3] 0.054 | [4] 0.018 | [5] -0.003

PDS5A (UniProt Q29RF7)
Chain of UniProt Q29RF7 (Q29RF7 whole entry, looked up): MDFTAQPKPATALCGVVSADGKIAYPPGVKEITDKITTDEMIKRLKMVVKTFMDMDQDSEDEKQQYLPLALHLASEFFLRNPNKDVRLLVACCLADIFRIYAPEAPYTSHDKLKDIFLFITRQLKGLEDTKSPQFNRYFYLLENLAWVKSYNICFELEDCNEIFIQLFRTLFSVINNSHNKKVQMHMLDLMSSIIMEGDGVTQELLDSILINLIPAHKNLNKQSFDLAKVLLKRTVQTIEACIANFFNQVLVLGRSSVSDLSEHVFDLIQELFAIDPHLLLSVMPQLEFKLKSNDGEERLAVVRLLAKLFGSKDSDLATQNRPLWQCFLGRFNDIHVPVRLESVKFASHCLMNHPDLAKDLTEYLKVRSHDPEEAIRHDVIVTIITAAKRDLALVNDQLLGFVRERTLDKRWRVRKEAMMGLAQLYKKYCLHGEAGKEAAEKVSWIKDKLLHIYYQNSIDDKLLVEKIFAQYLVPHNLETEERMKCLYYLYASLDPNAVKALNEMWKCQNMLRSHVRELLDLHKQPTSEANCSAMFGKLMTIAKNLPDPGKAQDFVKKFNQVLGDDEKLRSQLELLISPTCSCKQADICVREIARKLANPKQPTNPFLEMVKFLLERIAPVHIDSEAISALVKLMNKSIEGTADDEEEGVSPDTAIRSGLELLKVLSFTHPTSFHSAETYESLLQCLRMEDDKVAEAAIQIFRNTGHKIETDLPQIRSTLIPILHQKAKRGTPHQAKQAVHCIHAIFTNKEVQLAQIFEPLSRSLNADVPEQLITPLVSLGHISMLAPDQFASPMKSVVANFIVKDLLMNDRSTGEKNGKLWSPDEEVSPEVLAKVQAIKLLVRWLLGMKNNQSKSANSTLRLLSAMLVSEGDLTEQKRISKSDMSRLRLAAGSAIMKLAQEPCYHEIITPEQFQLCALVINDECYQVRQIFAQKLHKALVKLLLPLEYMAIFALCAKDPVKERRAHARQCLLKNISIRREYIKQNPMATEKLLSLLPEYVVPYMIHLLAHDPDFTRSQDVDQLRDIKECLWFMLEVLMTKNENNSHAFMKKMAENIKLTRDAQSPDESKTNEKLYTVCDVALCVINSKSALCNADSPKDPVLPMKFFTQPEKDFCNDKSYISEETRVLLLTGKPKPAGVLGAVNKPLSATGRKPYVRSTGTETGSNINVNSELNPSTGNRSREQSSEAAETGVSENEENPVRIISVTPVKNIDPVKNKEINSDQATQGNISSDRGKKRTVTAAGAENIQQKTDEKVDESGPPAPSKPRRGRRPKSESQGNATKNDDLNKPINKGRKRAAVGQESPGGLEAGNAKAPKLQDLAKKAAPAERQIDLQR
inactive: [1] -0.34 | [2] 0.066 | [3] 0.096 | [4] 0.038 | [5] -0.105

PURA (UniProt Q00577)
Chain of UniProt Q00577 (Q00577 whole entry, looked up): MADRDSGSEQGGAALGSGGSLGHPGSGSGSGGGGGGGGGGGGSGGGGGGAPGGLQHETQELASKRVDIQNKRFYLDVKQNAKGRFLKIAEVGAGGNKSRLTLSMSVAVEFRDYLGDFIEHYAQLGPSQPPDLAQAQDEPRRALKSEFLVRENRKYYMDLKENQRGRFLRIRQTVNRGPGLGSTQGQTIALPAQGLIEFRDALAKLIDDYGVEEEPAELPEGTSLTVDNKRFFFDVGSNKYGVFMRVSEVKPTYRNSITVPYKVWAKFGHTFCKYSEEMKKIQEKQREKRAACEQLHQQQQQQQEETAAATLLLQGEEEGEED
inactive: [1] 0.116 | [2] -0.403 | [3] -0.092 | [4] 0.298 | [5] 0.043

PLIN2 (UniProt Q99541)
Chain of UniProt Q99541 (Q99541 whole entry, looked up): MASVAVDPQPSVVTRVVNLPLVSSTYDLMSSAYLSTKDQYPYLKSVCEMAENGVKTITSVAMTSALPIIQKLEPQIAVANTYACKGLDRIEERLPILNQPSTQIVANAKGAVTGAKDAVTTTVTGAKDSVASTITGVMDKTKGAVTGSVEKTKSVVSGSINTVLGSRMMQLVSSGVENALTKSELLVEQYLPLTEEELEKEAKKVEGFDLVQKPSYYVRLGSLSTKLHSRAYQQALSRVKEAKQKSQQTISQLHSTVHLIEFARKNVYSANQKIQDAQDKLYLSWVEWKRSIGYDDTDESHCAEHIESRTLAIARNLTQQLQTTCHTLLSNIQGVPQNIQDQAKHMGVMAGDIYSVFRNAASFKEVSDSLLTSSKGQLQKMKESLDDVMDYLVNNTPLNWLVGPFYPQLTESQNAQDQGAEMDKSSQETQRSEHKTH
inactive: [1] -0.063 | [2] -0.006 | [3] 0.093 | [4] 0.004 | [5] 0.015

PCBP1 (UniProt Q15365)
Chain of UniProt Q15365 (Q15365 whole entry, looked up): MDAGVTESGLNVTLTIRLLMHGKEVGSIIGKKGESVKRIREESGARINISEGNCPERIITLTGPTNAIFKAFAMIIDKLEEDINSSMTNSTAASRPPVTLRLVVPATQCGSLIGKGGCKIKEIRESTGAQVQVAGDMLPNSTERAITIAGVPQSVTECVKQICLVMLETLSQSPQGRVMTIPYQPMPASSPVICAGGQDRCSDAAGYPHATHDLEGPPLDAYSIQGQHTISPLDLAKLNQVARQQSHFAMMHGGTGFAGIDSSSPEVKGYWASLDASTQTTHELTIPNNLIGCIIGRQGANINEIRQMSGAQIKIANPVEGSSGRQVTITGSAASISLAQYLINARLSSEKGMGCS
inactive: [1] -0.045 | [2] 0.047 | [3] 0.048 | [4] -0.03 | [5] 0

PSMC3 (UniProt P17980)
Chain of UniProt P17980 (P17980 whole entry, looked up): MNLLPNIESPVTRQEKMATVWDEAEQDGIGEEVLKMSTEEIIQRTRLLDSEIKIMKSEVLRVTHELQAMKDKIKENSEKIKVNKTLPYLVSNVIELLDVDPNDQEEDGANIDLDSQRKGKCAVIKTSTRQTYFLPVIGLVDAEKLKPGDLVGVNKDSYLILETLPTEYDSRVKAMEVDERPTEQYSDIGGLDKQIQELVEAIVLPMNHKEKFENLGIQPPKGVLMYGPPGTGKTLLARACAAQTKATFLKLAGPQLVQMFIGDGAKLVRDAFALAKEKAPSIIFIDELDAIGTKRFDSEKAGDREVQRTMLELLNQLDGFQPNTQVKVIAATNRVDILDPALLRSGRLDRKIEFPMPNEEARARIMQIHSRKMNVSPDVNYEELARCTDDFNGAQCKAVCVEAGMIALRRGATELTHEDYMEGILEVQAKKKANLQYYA
inactive: [1] 0.014 | [2] -0.083 | [3] -0.058 | [4] 0 | [5] 0

PIP4K2A (UniProt P48426)
Chain of UniProt P48426 (P48426 whole entry, looked up): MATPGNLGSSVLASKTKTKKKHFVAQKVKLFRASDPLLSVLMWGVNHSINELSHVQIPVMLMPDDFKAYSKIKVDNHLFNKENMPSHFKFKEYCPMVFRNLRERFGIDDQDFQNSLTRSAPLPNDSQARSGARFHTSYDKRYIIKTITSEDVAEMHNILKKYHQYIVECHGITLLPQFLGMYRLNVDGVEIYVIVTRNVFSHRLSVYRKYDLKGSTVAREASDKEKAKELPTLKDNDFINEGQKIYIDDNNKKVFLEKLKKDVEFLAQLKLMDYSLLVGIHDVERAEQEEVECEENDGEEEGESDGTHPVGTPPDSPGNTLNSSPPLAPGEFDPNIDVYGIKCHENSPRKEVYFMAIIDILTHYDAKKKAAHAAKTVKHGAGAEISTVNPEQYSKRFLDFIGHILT
inactive: [1] -0.091 | [2] 0.032 | [3] 0.049 | [4] 0.033 | [5] -0.024

PPT1 (UniProt P50897)
Chain of UniProt P50897 (P50897 whole entry, looked up): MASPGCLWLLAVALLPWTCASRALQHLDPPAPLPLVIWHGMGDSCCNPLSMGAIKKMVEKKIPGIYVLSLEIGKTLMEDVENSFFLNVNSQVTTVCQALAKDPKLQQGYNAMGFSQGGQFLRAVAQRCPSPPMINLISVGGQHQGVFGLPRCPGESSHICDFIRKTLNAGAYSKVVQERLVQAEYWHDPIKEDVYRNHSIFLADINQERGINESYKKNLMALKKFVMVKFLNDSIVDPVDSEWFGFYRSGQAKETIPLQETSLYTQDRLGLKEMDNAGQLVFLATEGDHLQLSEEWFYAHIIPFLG
inactive: [1] 0.047 | [2] 0.021 | [3] 0 | [4] -0.003 | [5] -0.003
